Laboratory results as given in PubChem BioAssay AID624296 (National Center for Advancing Translational Sciences (NCATS), 2012).
Out of some 350,000 compounds screened, about 9,900 (2.8%) were called active. A call without a number means that no potency is given here. Another 15% or so got no clear call; they are omitted. Calls follow the shape of the dose curve; as a rule, active = well fitted activation curve with a large enough effect; inconclusive = small, poorly fitted or top-dose-only effect; inactive = no such curve, though single readings can be large or run the other way. The sample as a whole holds a higher share of actives than the screen did.

experiment: A quantitative high throughput screen for small molecules that induce DNA re-replication in MCF 10a normal breast cells.; also: nearly all actives have a fitted effect of over 50% in size; settings: MCF 10A DNA re-replication, Hoechst nuclear intensity, 48 h; series mostly up to 46.1 µM
Potency is read from the fitted curve at half-maximal effect.

| Compound | Potency |
| --- | --- |
| CC(C)(C)C(=O)Nc1cccc(-c2ccc[nH]2)n1 | inactive |
| COc1cccc2oc(CCc3ccccc3)cc(=O)c12 | inactive |
| Cc1ccccc1-c1nc(C#N)c(NCc2ccco2)o1 | inactive |
| COC(=O)Cc1cc(=O)oc2c(C)c(O)ccc12 | inactive |
| Cn1c(N)c(C(=O)COC(=O)c2cccc(S(=O)(=O)N3CCOCC3)c2)c(=O)n(C)c1=O | inactive |
| CC(C)(C)OC(=O)C[C@@H]1C/C=C\C[C@@H](CC(=O)N[C@H](CO)Cc2ccccc2)C(=O)NCCOC1=O | inactive |
| CCN(CC(=O)Nc1ccccc1C(=O)NC1CC1)Cc1cccs1 | inactive |
| Cc1ccccc1-n1c(C)cc(/C=N/NC(=O)c2ccc(CN3CCOCC3)cc2)c1C | inactive |
| Cc1csc(NC(=O)C2CCN(S(=O)(=O)c3ccccc3)CC2)n1 | inactive |
| COCCCNC(=O)CC1C[C@H](C(=O)N2CCCCC2)[C@@]2(CCc3ccccc3)c3[nH]c4ccccc4c3CCN2C1=O (stereo partly drawn) | inactive |
| CCCOc1ccccc1C1CC(=O)Nc2cc3c(cc21)OCO3 (stereo not drawn) | 6.51 µM (active) |
| CCCn1c(CCNc2nc(-c3ccc(OC)cc3)cs2)nc2ccccc21 | inactive |
| O=C(CNC(=O)c1ccccc1Br)NNC(=O)c1cccs1 | inactive |
| Cc1ccc2nc(N3CCN(C(=O)c4ccco4)CC3)sc2c1 | inactive |
| O=C(Nc1nc2ccc([N+](=O)[O-])cc2s1)c1ccc(S(=O)(=O)N2CCCc3ccccc32)cc1 | 2.59 µM (active) |
| COc1ccc(NC(C)=O)cc1NC(=O)CN1CCN(c2ccccn2)CC1 | inactive |
| CN(C(=O)CSc1cccc[n+]1[O-])C1CCCCC1 | inactive |
| COc1cc2ccccc2cc1C(=O)N(CCN(C)C)c1nc2c(F)cccc2s1 | inactive |
| CC(=O)Nc1ccc(C(=O)N(C2=NC(C)CS2)c2ccc(Cl)cc2)cc1 (stereo not drawn) | 5.17 µM (active) |
| CSc1ccc(Cl)c(C(=O)OCC(=O)N2CCNC2=O)c1 | inactive |
| C=CCOC(=O)C1=C(C)NC(SCC(=O)OCC)=C(C#N)C1c1ccc(C)cc1 (stereo not drawn) | inactive |
| C=CC(=O)Nc1ccc(Nc2ccnc(Nc3ccc(N4CCN(C)CC4)cc3)n2)cc1 | 20.6 µM (active) |
| O=c1c(-c2ccccc2)coc2cc(O)ccc12 | inactive |
| Nn1c(SCC(=O)Nc2ccc3c(c2)CCC3)nnc1C1CC1 | inactive |
| CCCOc1ccc(C(=O)NCCc2ccccc2)cc1 | inactive |

| Compound | Potency |
| --- | --- |
| O=C(Nc1ccccc1-c1ccccc1)c1cccs1 | inactive |
| CC(C)CCSc1ncnc2c1oc1nc3c(cc12)COC(C)(C)C3 | 5.8 µM (active) |
| CNC(=O)c1ccc(NC(=O)c2cccc(C(F)(F)F)c2)cc1 | inactive |
| CCCOc1ccc(C(=O)C(CCC(CNCC)C(=O)c2ccc(OCCC)cc2)CNCC)cc1 (stereo not drawn) | 25.9 µM (active) |
| COC(=O)c1c(NC(=O)CSc2nncs2)sc2c1CCCCC2 | 0.231 µM (active) |
| Cc1ccccc1-c1ccc(Nc2ccc(C(=O)N3CCOCC3)cc2)nn1 | inactive |
| NC(=O)C1(Nc2ccc([N+](=O)[O-])cc2)CCCC1 | inactive |
| CCC1([N+](=O)[O-])COC(c2ccc(C(C)C)cc2)OC1 (stereo not drawn) | inactive |
| Cc1ccc(N2C(=O)N3[C@@H]4c5ccccc5OC[C@@H]4[C@@H](c4ccccc4)[C@@]3(C)C2=O)cc1 | inactive |
| Cc1nn(-c2ccccc2)c(C)c1/C=C/C(=O)OC(C)C(N)=O (stereo not drawn) | inactive |
| O=C(Nc1cccnc1)c1ccc(Cl)c([N+](=O)[O-])c1 | 20.6 µM (active) |
| Cc1ccc(NC(=O)CN(C)C(=O)c2cccc(S(=O)(=O)N3CCCC3)c2)cc1 | inactive |
| O=C(NCc1ccccc1)C1=C[C@@H](C2CCCCC2)C[C@@H](OCc2ccc(CO)cc2)O1 | 18.4 µM (active) |
| O=S(=O)(c1ccc(F)cc1)N1CCN(Cc2ccccc2C(F)(F)F)CC1 | inactive |
| COc1cc(SC)ccc1C(=O)NNC(=O)C1COc2ccccc2O1 (stereo not drawn) | inactive |
| CC(C)Sc1nnc([C@H](Cc2ccccc2)NC(=O)OC(C)(C)C)o1 | inactive |
| COc1ccc(-c2c(C#Cc3ccsc3)c3cc(-c4ccc(CN5CCOCC5)cc4)ccc3n2C)cc1 | inactive |
| Cc1noc(C)c1NC(=O)Nc1cccc2c1O[C@H](CN(C)S(=O)(=O)c1c(C)noc1C)[C@@H](C)CN([C@H](C)CO)C2=O | inactive |
| CCOC(=O)/C=c1\s/c(=C\c2ccccc2OC)c(=O)n1CC(=O)N1CCOCC1 | inactive |
| CCC1=C(C(=O)OC)C(c2cc(OC)ccc2OC)C(C#N)=C(N)O1 (stereo not drawn) | inactive |
| CC(C)=C(NC(=O)c1ccccc1)C(=O)N/N=C(\C)c1ccccc1O | inactive |
| COc1ccc(C2CC(=O)Nc3sc(=N)c4c(N)c(C#N)c(N)nc4c32)cc1OC (stereo not drawn) | inactive |
| CC(=O)N1CCc2ccc(N)cc21 | inactive |
| Cc1nnnn1/C(=C\c1ccccc1)C(=O)OCC(=O)N1CC2(C)CC1CC(C)(C)C2 (stereo not drawn) | 16.4 µM (active) |
| Cc1ccc(S(=O)(=O)n2oc(=O)c(C3CCCCC3)c2N)cc1 | inactive |

| Compound | Potency |
| --- | --- |
| COc1ccc(CCNC(=O)c2ccc(NC(=O)CC3SC(N4CCCCC4)=NC3=O)cc2)cc1OC (stereo not drawn) | inactive |
| CC1(C)C[C@H]2C3=CCC4[C@@]5(C)CC[C@H](O)[C@](C)(CO)C5CC[C@@]4(C)[C@]3(C)C[C@@H](O)[C@@]2(CO)[C@@H](O)[C@@H]1O (stereo partly drawn) | inactive |
| Cc1ccccc1-n1c(C)cc(/C=C2\NC(=O)NC2=O)c1C | 25.9 µM (active) |
| O=C(COC(=O)/C=C/c1ccc2c(c1)OCO2)NC1CCS(=O)(=O)C1 (stereo not drawn) | inactive |
| CCCCNC(=O)CCn1c(=S)[nH]c2cc3c(cc2c1=O)OCO3 | inactive |
| COCCN1C(=O)N[C@@H](c2ccccc2)C(C(=O)OC)=C1C | inactive |
| COc1ccccc1-n1nnnc1S(=O)(=O)Cc1ccc(Cl)cc1 | 16.4 µM (active) |
| Cc1oc2cc(Br)c(O)c(Br)c2c1C(=O)c1ccccc1 | inactive |
| Cc1ccccc1C(=O)Nc1ccc(N2CCCCCC2)cc1 | 18.4 µM (active) |
| CCN(CC)S(=O)(=O)c1ccc(CNC(=O)CN2C(=O)NC3(CCc4ccccc43)C2=O)cc1 (stereo not drawn) | inactive |
| O=C(O)c1ccc(Cn2cnc3c(=S)nc[nH]c32)cc1 | inactive |
| COc1ccc(Nc2ccc3ccccc3c2)cc1 | 23.1 µM (active) |
| CCOC(=O)Cc1csc(SCC(=O)Nc2ccc(C)cc2F)n1 | inactive |
| COc1ccc(/C=C/C(=O)Nc2cccnc2)cc1OC | inactive |
| COc1ccc(OC)c(NC(=O)COC(=O)Cc2ccsc2)c1 | inactive |
| Cc1ccc(NC(=O)C2CC(=O)N(c3ccc4c(c3)OCCO4)C2)cc1S(=O)(=O)N1CCCCCC1 (stereo not drawn) | inactive |
| COc1ccc(-c2nn(-c3ccccc3)cc2/C=N/Nc2ccccn2)cc1OC | 23.1 µM (active) |
| CCOC(=O)[C@H]1[C@H]2COc3ccc(C)cc3[C@@H]2N2C(=O)CN(Cc3ccc(F)cc3)C(=O)[C@@]12C | inactive |
| CCOc1ncccc1C(=O)Nc1ccc2c(c1)OCCO2 | inactive |
| CC1CC(=O)Nc2ccccc2N1C(=O)COc1ccc2cc(Br)ccc2c1 (stereo not drawn) | inactive |
| CC(CNC(=O)Cn1cnc2c(OCc3ccccc3)ncnc21)c1ccccc1 (stereo not drawn) | inactive |
| OCC[C@H]1C[C@@H](O)[C@H](O)[C@@]2(OCCc3ccccc32)O1 | inactive |
| COc1ccc2c(c1)C=CC1(O2)N(CCO)c2ccccc2C1(C)C (stereo not drawn) | 20.6 µM (active) |
| O=C(COC(=O)Cc1ccc([N+](=O)[O-])cc1)NC1CCCCCC1 | inactive |
| N/C(=N\OC(=O)N1c2ccccc2Sc2ccccc21)c1ccc(Br)cc1 | 5.17 µM (active) |

| Compound | Potency |
| --- | --- |
| O=c1[nH]c2c(c(=O)n1-c1ccccc1)CCO2 | inactive |
| Cc1ccccc1C(=O)Nc1ccccc1NC(=O)c1ccccc1C | inactive |
| Cc1cc(/C=N/NC(=O)c2cccnc2)c(C)n1CC(C)C | inactive |
| CC(C)Cn1cnc2c(SCc3ccc(Cl)cc3)nc(N)nc21 | inactive |
| Cn1c(CNC(=O)c2ccco2)nnc1SCC(=O)N1CCN(c2ccccc2)CC1 | inactive |
| OCCCNc1nc(-c2ccccc2)c2cc(Cl)ccc2n1 | 8.2 µM (active) |
| O=C(CSc1nc2[nH]ncc2c(=O)[nH]1)Nc1ccc(F)cc1 | inactive |
| CS(=O)(=O)Nc1ccc(C2=NN(S(C)(=O)=O)C(c3cccs3)C2)cc1 (stereo not drawn) | inactive |
| Cc1cccc(N(CC(=O)N=Nc2c(O)[nH]c3ccccc23)S(C)(=O)=O)c1C | inactive |
| O=C1C=C(c2ccc(Cl)cc2)C(=O)N1Nc1ccccc1 | 5.8 µM (active) |
| COc1cc(CC(=O)Nc2nc(-c3ccc(F)c(F)c3)cs2)cc(OC)c1OC | inactive |
| O=C(COC(=O)c1cccnc1Cl)NC12CC3CC(CC(C3)C1)C2 | inactive |
| CCc1ccccc1OCC(=O)Nc1ccc2c(c1)OCCO2 | inactive |
| COc1ccccc1C(CNC(=O)c1cccc(S(=O)(=O)Nc2ccc(F)cc2)c1)N(C)C (stereo not drawn) | inactive |
| Cc1cccc(N=C2NC(=O)/C(=C/c3cn(C)c4ccccc34)S2)c1 | 10.3 µM (active) |
| O=C(Nc1ccc(NC(=O)c2cccs2)cc1)c1ccc2ccccc2c1 | inactive |
| C[C@H](NC(=O)c1[nH]cnc1C(=O)Nc1nccs1)c1ccccc1 | inactive |
| C/C=C/c1ccc(OCC(=O)OCC(=O)Nc2c(C)nn(-c3ccccc3)c2C)c(OC)c1 | inactive |
| Cc1ccc(OCc2nc(C#N)c(N3CCCC3)o2)cc1 | inactive |
| Cc1ccc(C)c(OCC(=O)NNC(=O)C2CCC2)c1 | inactive |
| Cc1ccc(C(=O)OCC(=O)NCc2cc(C)c(O)c(C)c2)cc1S(=O)(=O)N1CCCCC1 | inactive |
| Cc1ccc(S(=O)(=O)CC(=O)Nc2nnc(C)s2)cc1 | inactive |
| COc1ccc(C(CNC(=O)c2cccc(S(=O)(=O)Nc3ccc(Br)cc3)c2)N(C)C)cc1 (stereo not drawn) | inactive |
